Data: PubChem BioAssay AID720597 (Broad Institute, 2013)
Entries with a potency or affinity are not part of this list. Calls of active or inactive are those of the source.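 Rule for the calls: active = fitted half-maximal dose no more than twice the top valid tested dose, for compounds that lower signal; inconclusive = fit invalid, or curve flat with activity between -70 and -30; inactive = potency past limit, curve flat within ±30, or signal increasing.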

These compounds were tested against NAD-dependent protein deacylase sirtuin-5, mitochondrial (Homo sapiens) (UniProt Q9NXA8) (assay: blockers of sirtuin-5 peptide desuccinylation – biochemical, fluorescence imaging, cherry-pick, set 6, dose response (AID 720597;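 note: lower AMC signal can also come from blocking the trypsin step; 0% = median of neutral control wells and -100% = median of positive control wells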)). Conditions: Purified SirT5, succinyl-peptide-AMC/trypsin fluorescence; series mostly up to 15 µM; activity change, negative = inhibition: at the top concentration.
Sequence of NAD-dependent protein deacylase sirtuin-5, mitochondrial (Homo sapiens) (Q9NXA8 whole entry, looked up): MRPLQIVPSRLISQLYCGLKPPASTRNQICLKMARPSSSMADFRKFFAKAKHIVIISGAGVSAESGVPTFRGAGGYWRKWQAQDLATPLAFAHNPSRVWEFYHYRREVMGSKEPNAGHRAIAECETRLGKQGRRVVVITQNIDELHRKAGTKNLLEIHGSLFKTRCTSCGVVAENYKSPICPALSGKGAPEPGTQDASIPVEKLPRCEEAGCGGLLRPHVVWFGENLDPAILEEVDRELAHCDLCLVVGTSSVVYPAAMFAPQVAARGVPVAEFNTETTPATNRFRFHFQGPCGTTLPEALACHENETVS

| SMILES | activity change, negative = inhibition |
| --- | --- |
| C[C@@H]1CN([C@@H](C)CO)C(=O)c2cccc(NC(=O)CCCCCC(=O)Nc3ccccc3N)c2O[C@H]1CN(C)Cc1ccc(-c2ccccc2)cc1 | -19.2% (inactive) |
| COc1ccc(CN(C)C[C@H]2Oc3ccc(NS(=O)(=O)c4ccc(Cl)cc4)cc3CC(=O)N([C@@H](C)CO)C[C@@H]2C)cc1 | -24.5% (inactive) |
| COc1cccc(NC(=O)N(C)C[C@H]2Oc3ncc(C4=CCCCC4)cc3C(=O)N([C@H](C)CO)C[C@@H]2C)c1 | 14.6% (inactive) |
| COc1ccc(S(=O)(=O)N(C)C[C@H]2OCCCC[C@H](C)Oc3ccc(NS(=O)(=O)c4ccc(F)cc4)cc3C(=O)N([C@@H](C)CO)C[C@@H]2C)cc1 | -23.8% (inactive) |
| COc1ccccc1NC(=O)N[C@H]1CC[C@H](CCNC(=O)c2ccc3c(c2)OCO3)O[C@@H]1CO | -8.95% (inactive) |
| C[C@@H]1CN([C@@H](C)CO)S(=O)(=O)c2ccc(C#CC3CC3)cc2O[C@@H]1CN(C)Cc1ccccc1F | 7.53% (inactive) |
| C[C@H]1CCCCO[C@@H](CN(C)C(=O)Nc2ccc(C(F)(F)F)cc2)[C@@H](C)CN([C@@H](C)CO)C(=O)c2cc(NS(=O)(=O)c3ccc(Cl)cc3)ccc2O1 | 18% (inactive) |
| CO[C@H](CN(C)Cc1nccs1)[C@@H](C)CN([C@@H](C)CO)S(=O)(=O)c1ccc(C)cc1 | -8.22% (inactive) |
| C[C@@H]1CN([C@@H](C)CO)C(=O)Cc2cc(NS(=O)(=O)c3ccc(F)cc3)ccc2O[C@H]1CN(C)Cc1ccc(C(F)(F)F)cc1 | -16.2% (inactive) |
| C[C@H]1CCCCO[C@H](CN(C)C(=O)Nc2ccc(C(F)(F)F)cc2)[C@@H](C)CN([C@@H](C)CO)C(=O)c2cc(NS(=O)(=O)c3ccc(Cl)cc3)ccc2O1 | -6.61% (inactive) |
| Cc1ccc(-c2ccc(C3[C@@H]4CN(S(=O)(=O)c5cccc(C)c5)C[C@H]3N4)cc2)cc1 (some centres undefined) | -13.1% (inactive) |
| CCCC#Cc1ccc([C@@H]2[C@@H](CO)N3CCCCN(S(=O)(=O)Cc4ccccc4)C[C@H]23)cc1 | 35.3% (inactive) |
| Cc1cccc(S(=O)(=O)N(C)C[C@@H]2OCc3ccccc3-c3c(n(C)c4ccccc34)C(=O)N([C@H](C)CO)C[C@@H]2C)c1 | -6.71% (inactive) |
| COc1ccccc1NC(=O)N1CC(=O)N2[C@H](CO)[C@@H](c3ccc(C#CC4CC4)cc3)[C@H]2C1 | -19.2% (inactive) |
| C[C@H](CO)N1C[C@H](C)[C@@H](CN(C)Cc2ccccc2C(F)(F)F)OCc2ccccc2-c2ccccc2C1=O | -29.4% (inactive) |
| C[C@@H]1CN([C@@H](C)CO)S(=O)(=O)c2ccc(/C=C/c3ccccc3)cc2O[C@@H]1CN(C)C(=O)NC1CCCC1 | -1.6% (inactive) |
| O=C(C[C@H]1CC[C@H]2[C@@H](COC[C@@H](O)CN2S(=O)(=O)c2ccccc2)O1)Nc1ccc(-c2ccccc2)cc1 | 6.03% (inactive) |
| Cc1noc(C)c1NC(=O)N(C)C[C@@H]1OCCCC[C@H](C)Oc2ccc(NC(=O)Nc3ccc(F)cc3)cc2C(=O)N([C@@H](C)CO)C[C@@H]1C | -8.47% (inactive) |
| C[C@H](CO)N1C[C@H](C)[C@@H](CN(C)Cc2ccc(Cl)c(Cl)c2)Oc2ccc(NS(=O)(=O)c3ccc(Cl)cc3)cc2CC1=O | 38.2% (inactive) |
| CCCC#Cc1ccc([C@H]2[C@H]3CN(C(=O)Cc4cccnc4)CC(=O)N3[C@H]2CO)cc1 | -23.8% (inactive) |

| SMILES | activity change, negative = inhibition |
| --- | --- |
| Cc1noc(C)c1NC(=O)Nc1cccc2c1O[C@@H](CN(C)Cc1ccc(Oc3ccccc3)cc1)[C@H](C)CN([C@@H](C)CO)C2=O | -13.3% (inactive) |
| COc1ccc(C#Cc2ccc([C@@H]3[C@@H](CO)N4C(=O)CN(C(=O)c5cccnc5)C[C@@H]34)cc2)cc1 | -16.9% (inactive) |
| C[C@@H]1CN([C@H](C)CO)S(=O)(=O)c2ccc(C#Cc3cccc(F)c3)cc2O[C@H]1CN(C)S(=O)(=O)c1ccccc1F | 45.5% (inactive) |
| C[C@@H]1CN([C@@H](C)CO)C(=O)c2c(c3ccccc3n2C)-c2ccccc2CO[C@@H]1CN(C)Cc1cccc(O)c1 | 27.1% (inactive) |
| COc1ccccc1-c1ccc2c(c1)O[C@@H](CN(C)S(=O)(=O)c1ccc(F)cc1)[C@@H](C)CN([C@@H](C)CO)S2(=O)=O | -7.03% (inactive) |
| Cc1noc(C)c1NC(=O)Nc1cccc2c1O[C@@H](CN(C)Cc1ccc(Oc3ccccc3)cc1)[C@H](C)CN([C@H](C)CO)C2=O | -7.07% (inactive) |
| C[C@@H]1CCCCO[C@@H](CN(C)C(=O)Nc2ccc(C(F)(F)F)cc2)[C@H](C)CN([C@@H](C)CO)C(=O)c2cc(NS(=O)(=O)c3ccc(Cl)cc3)ccc2O1 | 11.3% (inactive) |
| CC(C)NC(=O)Nc1ccc2c(c1)C(=O)N([C@H](C)CO)C[C@H](C)[C@H](CN(C)C(=O)Cc1ccccc1)OCCCC[C@H](C)O2 | -25.6% (inactive) |
| C[C@@H]1CN([C@H](C)CO)S(=O)(=O)c2ccc(/C=C/c3ccccc3)cc2O[C@H]1CN(C)C(=O)NC1CCCCC1 | 4.48% (inactive) |
| O=C(NCC[C@@H]1CC[C@H](NS(=O)(=O)c2cccc(F)c2)[C@@H](CO)O1)C1CCOCC1 | 15.4% (inactive) |
| C[C@@H]1CN([C@@H](C)CO)C(=O)c2cccc(NS(=O)(=O)c3cn(C)cn3)c2O[C@H]1CN(C)Cc1ccc(C(F)(F)F)cc1 | -11% (inactive) |
| Cc1ccc(S(=O)(=O)Nc2ccc3c(c2)C(=O)N([C@H](C)CO)C[C@@H](C)[C@H](CN(C)Cc2ccc(Cl)c(Cl)c2)OCCCC[C@H](C)O3)cc1 | 0.114% (inactive) |
| C[C@H](O)C#Cc1ccc2c(c1)O[C@H](CN(C)Cc1ccc(-c3ccccc3)cc1)[C@H](C)CN([C@H](C)CO)S2(=O)=O | -26.1% (inactive) |
| C[C@@H]1CN([C@H](C)CO)C(=O)CCCn2cc(nn2)CO[C@H]1CN(C)S(=O)(=O)c1ccc(F)cc1 | -5.68% (inactive) |
| C[C@H]1CN([C@@H](C)CO)C(=O)Cc2cc(NC(=O)CCCCCC(=O)Nc3ccccc3N)ccc2O[C@H]1CN(C)Cc1ccc(Oc2ccccc2)cc1 | -12% (inactive) |
| C[C@@H]1CN([C@H](C)CO)C(=O)c2cc(NC(=O)CCCCCC(=O)Nc3ccccc3N)ccc2O[C@@H]1CN(C)Cc1ccc(Cl)c(Cl)c1 | 1.64% (inactive) |
| CO[C@H]1CN(C)C(=O)c2cc(NC(=O)NC(C)C)ccc2OC[C@@H](C)N(C(=O)CC2CC2)C[C@@H]1C | -9.33% (inactive) |
| C[C@@H]1CN([C@@H](C)CO)S(=O)(=O)c2ccc(C#C[C@@H](C)O)cc2O[C@H]1CN(C)Cc1ccc(-c2ccccc2)cc1 | 1.09% (inactive) |
| COc1ccc(S(=O)(=O)Nc2ccc3c(c2)C(=O)N([C@H](C)CO)C[C@@H](C)[C@H](CN(C)Cc2ccc(Oc4ccccc4)cc2)O3)cc1 | -25.1% (inactive) |
